Bioassay records deposited in PubChem by National Center for Advancing Translational Sciences (NCATS).
The list is not random: actives were taken first. Their share in the collection is about 7.4%.
SMN2 splice enh: qHTS Assay for Enhancers of SMN2 Splice Variant Expression; HEK293 SMN2-luciferase splicing reporter, luminescence, 30-36 h; Potency, µM (doses to about 46.1 µM), actives largely listed as activators; hit rate 2.8% among 210,000; note: nearly all actives have a fitted effect of over 55% in size
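HEK293 cells carry an SMN2 minigene-luciferase reporter in which exon 7 inclusion puts luciferase in frame. Cells were seeded at 2000 cells/well, attached for 10-12 hours, then exposed to compounds for 30-36 hours at 37C before ONE-Glo luminescence.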
NPC1 prom act: qHTS Assay for NPC1 Promoter Activators | Huh7 NPC1 promoter luciferase reporter, 24 h | Potency, µM (highest dose often 9.22 µM), usual class: activators | AID 485313, 2010 | hit rate 2.4% among 320,000; note: nearly all actives have a fitted effect of over 60% in size
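Stable NPC1-promoter luciferase Huh7 line; cpd (DMSO) 24 h, 37 °C, 5% CO2; Amplite luciferase reagent 10 min RT; luminescence readout. qHTS format.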
FLuc modulator: qHTS profiling assay for firefly luciferase inhibitor/activator using purifed enzyme and Km concentrations of substrates (counterscreen for miR-21 project) | Luciferin 4-monooxygenase (Photinus pyralis), P08659 | purified FLuc, Km substrates, luminescence inhibition | Potency, µM (highest dose often 57.5 µM), usual class: inhibitors | hit rate 6.9% among 360,000 | AID 588342, 2011; note: nearly all actives have a fitted effect of over 55% in size
Target sequence (P08659 whole entry, looked up): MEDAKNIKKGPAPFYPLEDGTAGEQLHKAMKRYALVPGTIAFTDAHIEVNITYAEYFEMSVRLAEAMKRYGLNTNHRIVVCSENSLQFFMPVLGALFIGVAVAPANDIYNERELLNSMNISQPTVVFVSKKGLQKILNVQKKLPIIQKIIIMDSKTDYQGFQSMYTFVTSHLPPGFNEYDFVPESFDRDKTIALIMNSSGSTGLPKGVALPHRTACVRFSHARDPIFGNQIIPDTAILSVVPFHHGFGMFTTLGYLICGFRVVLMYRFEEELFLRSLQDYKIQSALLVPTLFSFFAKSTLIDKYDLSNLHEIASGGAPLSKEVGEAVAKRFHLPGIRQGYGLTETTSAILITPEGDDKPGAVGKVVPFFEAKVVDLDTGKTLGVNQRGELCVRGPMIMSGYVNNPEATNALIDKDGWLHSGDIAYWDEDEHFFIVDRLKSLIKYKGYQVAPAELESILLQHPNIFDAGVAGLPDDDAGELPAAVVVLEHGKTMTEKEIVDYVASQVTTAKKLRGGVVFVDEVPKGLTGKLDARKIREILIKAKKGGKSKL
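Biochemical qHTS of compounds, final roughly 60 µM downward over six points, against 10 nM purified firefly luciferase using Km concentrations of substrates (10 uM D-luciferin, 10 uM ATP) in Tris acetate pH 7.5 buffer; luminescence output.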
Rab9 promoter act: qHTS Assay for Rab9 Promoter Activators; Potency, µM (highest dose often 9.22 µM), most hits filed as activators; hit rate 2.8% among 320,000; Huh7 Rab9 promoter-luciferase reporter, luminescence, 24 h; note: nearly all actives have a fitted effect of over 60% in size
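Using Huh7 cells stably transfected with Rab9 promoter–luciferase, compounds were incubated 24 h at 37 °C, 5% CO2; luciferase luminescence was read 10 min after reagent addition.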
Luc counter: Counterscreen for Luciferase (Kinase-Glo TM) Inhibition; Luciferin 4-monooxygenase (Photuris pensylvanica), Q27757; Kinase-Glo luciferase, ATP luminescence, 8 min; hit rate 0.28% among 200,000; Potency, µM (top dose mostly 38.3 µM), most hits filed as inhibitors; AID 1379, 2008; note: nearly all actives have a fitted effect of over 60% in size
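Compounds were added to a substrate mix at pH 7.2 (50 mM imidazole, 10 uM ATP, within the enzyme's linear range), followed by Kinase-Glo detection reagent; luminescence was measured after 8 minutes at ambient temperature.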
ELG1 genotox: qHTS screen for small molecules that induce genotoxicity in human embryonic kidney (HEK293T) cells expressing luciferase-tagged ELG1. HEK293T ELG1-luciferase reporter, luminescence, 16 h. Potency, µM (titrated, usually from 46 µM), actives largely listed as activators. hit rate 1.3% among 330,000. AID 504466, 2011; note: nearly all actives have a fitted effect of over 60% in size
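Genotoxicity was scored as increased ELG1-luciferase reporter signal, measured by ONE-Glo luminescence (30 min, room temperature). Compound or vehicle exposure of the HEK293T reporter cells lasted 16 hr at 37°C.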
A number is an active result; 0 = inactive; ? = inconclusive; - = no result given; [ ] = another dose, or the depositor's remark. Calls come from the whole dose curve; as a rule, active = well fitted curve in the direction sought with a large enough effect; inconclusive = small, poorly fitted or top-dose-only effect, or another doubt; inactive = no such curve, though single readings can be large; an effect the other way counts as inactive or inconclusive.

SMILES	SMN2 splice enh	NPC1 prom act	FLuc modulator	Rab9 promoter act	Luc counter	ELG1 genotox
Cc1ccc(CN(C(=O)COc2cccc(C)c2C)C2CCS(=O)(=O)C2)o1 (configuration not stated)	-	0	0	0	-	0
CCC(C)c1ccc2oc(-c3ccc(NC(=O)c4ncn[nH]4)cc3)nc2c1 (configuration not stated)	0	0	2.7µM	0	0	?
Cc1ccc(NC(=O)Cn2nc(-c3ccccc3Cl)ccc2=O)c(Br)c1	0	0	0	0	0	0
Cc1ccc(C(=O)Nc2cccnc2Cl)cc1Cl	-	?	17µM	?	-	18µM
Cc1nnc(N2CCCC(C(=O)Nc3cccc(C(F)(F)F)c3)C2)c2nn(-c3ccccc3)c(C)c12 (configuration not stated)	-	-	0	-	-	-
CNc1cc(CSc2ccc(Cl)cc2)nc(C)n1	?	?	16.9µM	2.24µM	0	0
COC(=O)c1c(NC(=O)CSc2nnc3ccccn23)sc2c1CCC2	0[1.84 µM]	0	0	0	0	0
COc1ccc(/C=C/C(=O)c2ccc[nH]2)c(OC)c1OC	?	?	8.5µM	?	0	?
Cc1cc(Nc2cccc(Cl)c2)nc(NCc2ccccc2)n1	0	0	?	0	0	0
C[C@]1(OC(=O)/C=C\c2ccccc2)C[C@@H](O)[C@@]2(O)C=CO[C@@H](O[C@H]3O[C@@H](CO)[C@@H](O)[C@@H](O)[C@@H]3O)[C@H]21	0	-	-	-	0	-
CC1=NN(c2ccc(Cl)c(C(=O)O)c2)C(=O)/C1=C\c1ccc(-c2ccc(C(=O)O)cc2)o1	0	0	27µM	0	0	0
COc1ccc(C(=O)NCCSc2ccccc2)cc1OC	14.1µM	?	?	?	0	?
COc1cc(/C=N/Nc2ncnc3sc4c(c23)CCC4)ccc1O	0	0	2.4µM	0	0	?
Cc1cc(C(=O)CN2C(=O)c3cccc(N)c3C2=O)c(C)n1Cc1cccs1	8.91µM	1.26µM	1.07µM	1.12µM	0	2.91µM
CCC(CC)C(=O)Nc1ccc(OCc2cc(=O)n3c4c(sc3n2)CCCC4)cc1	0	-	0	-	-	-
Cc1noc(C)c1CSc1nc2ccccc2s1	0	0	?	0	0	?
CCc1ccc(S(=O)(=O)Nc2cccc(-c3ccc4nncn4n3)c2)s1	0	0	0	0	0	0
Cc1cccc(-n2ncc3c(NCc4cccs4)ncnc32)c1	10µM	3.5µM	9.5µM	?	0	?
O=C(OCC(=O)N1CCCc2ccccc21)c1ccccc1[N+](=O)[O-]	-	?	15µM	?	-	?
CN(C)c1ccc(NC(=O)CCCc2ccccc2)cc1	16µM	4µM	2.4µM	1.6µM	0	0.92µM
CCSc1ccc(/C(N)=N/OC(=O)c2cccs2)cn1	-	?	6µM	?	-	13µM
O=C(CCN1C(=O)/C(=C/c2ccc(Cl)cc2)SC1=S)Nc1ccc(C(=O)O)cc1	-	0	10.7µM	0	-	0
COC(=O)C(Cc1ccc(OC(=O)c2ccc(C)cc2)cc1)N1Cc2ccccc2C1=O (configuration not stated)	16µM	?	?	?	0	0
O=C(Nc1ccc2c(c1)nc1n2CCSC1)c1ccco1	0	0.316µM	2.69µM	0.447µM	10µM	?
Cc1ccc(NC(=O)c2ccc(C(=O)c3ccccc3)cc2)nc1	-	0	19µM	0	-	?
SMILES	SMN2 splice enh	NPC1 prom act	FLuc modulator	Rab9 promoter act	Luc counter	ELG1 genotox
CC(=O)c1ccc(NC(=O)CSc2ccc(-c3ccc4c(c3)OCO4)nn2)cc1	0	0	?	?	0	0
O=C(NCc1ccccn1)c1cccc(NS(=O)(=O)c2cccc(F)c2)c1	0	0	0	0	0	0
COc1ccc(C)cc1NC(=O)C1COc2ccccc2C1 (configuration not stated)	-	-	0	-	-	-
Cc1ccc(C(=O)O/N=C(\N)c2ccccc2)c(Cl)c1	-	2.24µM	0.0849µM	0.794µM	-	?
Cc1cc(C)c(C(=O)/C=C/c2ccc3c(c2)OCO3)c(=O)[nH]1	-	0	0	0	0	0
CCOC(=O)CSc1ncnc2c1cnn2-c1ccc(C)cc1	0	0	?	0	0	?
O=C(CCN1C(=O)/C(=C\c2cccs2)SC1=S)Nc1ccc(C(=O)O)cc1	-	0	0	0	-	0
COc1ccccc1NS(=O)(=O)c1ccc(C(=O)OCC(=O)NCc2ccco2)cc1	0	0	0	0	0	0
O=S(=O)(c1cccc2nsnc12)N1CCN(c2ccccc2F)CC1	-	0	0	0	0	0
CCC(NC(=O)c1cc(COc2c(F)cccc2F)on1)c1ccncc1 (configuration not stated)	-	0	0	0	-	0
CS(=O)(=O)N1N=C(c2ccc(Br)cc2)CC1c1ccc2c(c1)OCO2 (configuration not stated)	25.1µM	1.12µM	4.26µM	0.631µM	0	?
O=C(N/N=C/c1ccco1)c1cc(-c2ccccc2)nc2ccccc12	-	0	21.3µM	0	-	0
CCn1c2ccccc2c2nc3cc(C(=O)O)ccc3nc21	0	0	19µM	0	0	?
CCc1cc2c(=O)oc(-c3ccc(Br)cc3)nc2s1	-	0	6µM	0	-	0
CCCCOC(=O)c1ccc(NC(=O)C2CCCO2)cc1 (configuration not stated)	0	0	?	?	0	0
CCOc1ccc(C(=S)NC2CCCCC2)cc1OCC	-	0	?	0	-	0
COc1cc(C)nc(NC(=S)N(C)C(=O)c2ccccc2)n1	-	0	0	0	-	0
N/C(=N\OC(=O)CCCc1ccccc1)c1ccc(Br)cc1	-	0	0	0	-	0
Cc1ccc(/C=C(\C#N)C(=O)Nc2cccc(C)n2)cc1	-	0	2.39µM	0	-	0
O=C(NCC(=O)N1CCCCCC1)c1ccc(Br)cc1	-	0	0	0	-	0
CCOC(=O)C1CCCN(C(=O)CC(C)c2ccccc2)C1 (configuration not stated)	?	2.8µM	?	2µM	0	?
CC1=CC(=C(C#N)c2nc3ccccc3s2)C=C(C)N1c1ccc(F)cc1	?	0	3.4µM	0	0	0
Cc1ccc(-c2noc(-c3ccccc3C(=O)N3CCN(C)CC3)n2)cc1	0	0	?	0	0	?
COc1cc2c(cc1NC(=O)c1ccc3c(c1)OCO3)oc1ccccc12	14µM	?	6.7µM	3.2µM	0	12µM
Cc1ccc2c(COC(=O)CNC(=O)c3ccccc3)cc(=O)oc2c1	0	0	19µM	0	0	0
Cc1ccc(NC(=O)CN2C=NS(=O)(=O)c3ccccc32)c(C)c1	-	-	0	-	-	-
O=C(O)c1ccccc1CSc1nc2ccccc2o1	?	4.5µM	11µM	?	0	?
Cc1ccc2[nH]cc(CCNC(=O)c3ccc4c(c3)OCO4)c2c1	-	0	?	0	-	0
Cc1nc(SCC(=O)c2ccc(Cl)s2)c2oc3ccccc3c2n1	0	?	9.5µM	?	0	0
